Measurements reported in ChEMBL document CHEMBL3988442, “University of Dundee, Small-Polar-MMV Screening Library” (2021).
Screen size: about 48,000 compounds; about 13,000 (27%) showed an effect of 50% or more. Some of the results follow.

These compounds were tested on Wolbachia pipientis (assay: Anti-Wolbachia Cell-Based Screen). Conditions: 5 µM.
Format: functional
Set-up: scale not given: in the data most compounds retested in dose-response had high values

Row | Compound | Percent Effect [%]
1 | Cc1cccc(C(=O)N2CCC3(CC2)CC(c2ccccc2)C(=O)N3)c1 (stereo not given) | -4.545
2 | CC(NC(=O)NCC1(c2ccccc2)CCC1)c1nncn1C (stereo not given) | 0.9782
3 | CCC(CNC(=O)OC)(OC)c1ccccc1 (stereo not given) | 1.829
4 | COC(=O)N1CCCC(C(=O)N2CCCCC2)C1 (stereo not given) | -8.373
5 | Cc1ccc2[nH]c(CO[C@H]3CN(c4ccc(C#N)cn4)C[C@H]3F)nc2c1 | 0.4241
6 | COC(C)C(=O)N(CC(N)=O)Cc1cccc(Oc2ccccc2)c1 (stereo not given) | 2.959
7 | COCCC(=O)N1CCC2(CN(Cc3cccc(F)c3)C2)C1 | -10.24
8 | c1ccc(C2CCCN2C2CCSCC2)nc1 (stereo not given) | -12.25
9 | COc1cc(C(=O)NS(=O)(=O)c2cccc(C#N)c2)cc(OC)c1C | 111.6
10 | CN(C)c1ncc(I)c(C2CCCN2C)n1.Cl (stereo not given) | 88.04
11 | O=C(O)C(F)(F)F.c1cc(CN2C[C@H](OCC3CCOCC3)[C@H]3COC[C@H]32)cs1 | 93.96
12 | COC(=O)[C@H]1C[C@@H](O)CCN1S(=O)(=O)c1c(C)cc(OC)c(C)c1C | -13.15
13 | COc1cccc(CN(C)Cc2[nH]c3ccccc3c2C)c1O | 10.98
14 | COCc1ncc(CN2CCN(C)C(=O)C2C)cn1 (stereo not given) | 4.151
15 | Cc1nc(NCCSc2nnc(C)s2)c2cccnc2n1 | -15.89
16 | O=C(NCC1(CO)CC1)c1cccc2ccccc12 | -22.57
17 | Cn1cc(CN2CCCC(Cn3cc(CCCO)nn3)C2)cn1 (stereo not given) | -7.109
18 | CC(O)(CN1CCN(CCO)CC1)c1cccc(C(F)(F)F)c1 (stereo not given) | 117
19 | CC(C)CCN1CCN(Cc2nc(C(C)C)no2)CC1 | -7.959
20 | CCCc1nc(C)c(C(=O)NCC2CCN(C3CC3)C2)s1 (stereo not given) | 9.564
21 | O=C(O)C(F)(F)F.O=C(O)C(F)(F)F.c1cn2c(n1)CN(C1CCOCC1)CC(CN1CCCC1)C2 (stereo not given) | -10.3
22 | c1ccc(-c2nc(CNC3CCc4ncnn4C3)co2)cc1 (stereo not given) | 3.463
23 | CC(C)(C)OC(=O)N1CCN(C(=O)c2sccc2C2CC2)CC1 | -2.417
24 | Cc1cc(SCC(=O)O)nc2nn(CC(F)F)c(C)c12 | 120.4
25 | CN(Cc1nnc(C2CC2)o1)C1CCN(CCCc2cnn(C)c2)C1 (stereo not given) | 3.532
26 | Cc1cnn(C2CCCN(C(=O)CCc3nccs3)C2)c1 (stereo not given) | -0.76
27 | O=C(c1ccccc1-n1cccn1)N1CCCN(c2cccnn2)CC1 | -6.198

Row | Compound | Percent Effect [%]
28 | COc1ccc(C2(C(=O)N3C[C@@H](C(=O)O)[C@H](C(C)C)C3)CC2)cc1 | 6.312
29 | CC(C)(C)c1nc(CN2CCCN(Cc3cccs3)CC2)no1 | 85.49
30 | Cc1c(CCC(=O)N2CCCC2c2ccnc(N(C)C)c2)cnn1C (stereo not given) | 100.7
31 | Cn1nnn(-c2ccc(NS(=O)(=O)c3ccc(F)c(Cl)c3)cc2)c1=O | -5.508
32 | C[C@H](NC(=O)C1(N(C)Cc2ccccc2)Cc2ccccc2C1)C(N)=O | -2.365
33 | CC(=O)N[C@@H]1CN(C2CCN(c3cccc(C)c3C)CC2)C[C@H]1C(C)C | -7.453
34 | Cc1cccc2c1nc1n2[C@@H](CNC(=O)C2CCOCC2)COC1 | -17.69
35 | CCc1nc(CCNC(=O)Nc2ccc(C(=O)NC)cc2C)cs1 | 3.747
36 | Cc1cc(C(=O)NCC(c2ccsc2)N(C)C)no1 (stereo not given) | 113.7
37 | O=C(CN1CCCC1c1nc(-c2ccccn2)no1)N1CCOCC1 (stereo not given) | -3.547
38 | Cn1c(CN2CCOCC2)nnc1C1CCCN(CC(N)=O)C1 (stereo not given) | -18.54
39 | COCCC(=O)NCCn1nc(C2CCNC2)c2cccnc21.Cl (stereo not given) | 104.9
40 | CCn1c(C2CCCN(Cc3cc(OC)cc(OC)c3)C2)nn(C)c1=O (stereo not given) | -1.28
41 | COc1ccc(C(NC(=O)NCc2nnc3n2CCC3)C2CC2)cc1 (stereo not given) | 10.5
42 | c1csc(-c2noc(CN3CCc4c(ncn4C4CC4)C3)n2)c1 | -1.185
43 | CC(C)C1CN(c2ncc(F)cn2)CCC(=O)N1Cc1ccc(F)cc1 (stereo not given) | 23.16
44 | O=C(NCC1(c2ccc(F)cc2)CCC1)N1CCC2(CCOCC2)C1 | -1.308
45 | Cc1nnc(CN2CCN(C)C3(CCC(=O)N(CCO)CC3)C2)s1 (stereo not given) | 5.792
46 | O=C(NCCNc1ccc(C(F)(F)F)cn1)c1cncc(Br)c1 | 0.7864
47 | Cn1ccc(CNC(=O)N2CCC(C3(C)OCCO3)CC2)c1 | 7.37
48 | CC(O)CN1CCN(C(=O)c2cnn(-c3ccc(Cl)cc3)c2)CC1 (stereo not given) | -6.081
49 | Cc1cccc(CN2CCO[C@H]3[C@@H](OCc4ccncc4)CC[C@@H]32)n1.O=C(O)C(F)(F)F.O=C(O)C(F)(F)F.O=C(O)C(F)(F)F | 103.5
50 | CCOc1ccc(C(=O)NCCCNc2ncccn2)cc1 | -0.3981
51 | CCOC(=O)N1CC2(CCNCC2)c2cc(Cl)ccc21.Cl | 107.5
52 | CC(C)N1[C@H](Cn2cncn2)C[C@@H]2CN(Cc3ccsc3)CC[C@@H]21.O=C(O)C(F)(F)F | 4.812
53 | COc1ccc(CN2CCOC[C@H](OCC(=O)N(C)C)C2)cc1 | -7.108
54 | O=C(Cc1ccc(F)cc1)NCC1CCN(Cc2ccsc2)CC1 | 152.7

Row | Compound | Percent Effect [%]
55 | O=C(N[C@@H]1CCN(c2ncc(Cl)cc2Cl)C[C@H]1O)c1cnccn1 | -4.452
56 | CCOCCNC(=O)Nc1cccc(-c2nccn2C)c1 | -19.42
57 | O=C(NCCNc1cnccn1)N1CCCCCC1 | 67.88
58 | Cc1ccc(CNC(=O)N2CCN(S(C)(=O)=O)CC2)n1C | -9
59 | CC(C)(C)c1cc(C[C@H]2CNCC[C@H]2CC(=O)Nc2ccccc2)no1 | -4.037
60 | CCS(=O)(=O)CCNC1CCN(c2nc3ccc(Cl)cc3s2)CC1 | -46.95
61 | O=C(c1ccc(O)nc1)N1CCN(C(=O)c2ccc(F)cc2F)CC1 | -4.376
62 | O=S(=O)(Cc1ccccc1Cl)NC(CO)c1ccco1 (stereo not given) | -8.194
63 | CCOc1cccnc1C(=O)N1CCC(c2ccccc2OC)C1 (stereo not given) | -1.787
64 | CC(=O)N1CCCC(c2nc(-c3ccccc3)c[nH]2)C1 (stereo not given) | -5.299
65 | COC(=O)c1cccn1C1CCN(Cc2cccc(C(N)=O)c2)CC1 | 132.6
66 | Cc1c(Cl)cccc1NC(=O)Cn1cc(C(=O)O)ccc1=O | 1.545
67 | CCN1CCC(NC(=O)Cc2csc(C(C)(C)C)n2)CC1 | 4.843
68 | Cc1nc(-c2ccc(CC(=O)N3CCN(C(=O)C4CC4)CC3)cc2)cs1 | 16.03
69 | CCC(C)Oc1cc(C(=O)Nc2nccs2)ccn1 (stereo not given) | -12.97
70 | O=C(CCc1ccccc1Br)NCC(=O)NCc1ccccc1 | 2.467
71 | CCOC(=O)CCCN1CCCC(C(=O)Nc2ccc(Cl)cn2)C1 (stereo not given) | -9.707
72 | Cc1n[nH]c2ncc(CNC3CCCN(c4ncccn4)C3)cc12.Cl (stereo not given) | -16.46
73 | c1ccc2nc(N3CCCC3)c(NCc3nnc4n3CCC4)nc2c1 | -27.33
74 | O=C1CCNc2ncc(-c3ccc(Cl)cc3)cc2CN1C1CC1 | 113.7
75 | Cc1nc(CN2Cc3nccn3CC(COCC3CC3)C2)cs1.O=C(O)C(F)(F)F (stereo not given) | -7.932
76 | O=S1(=O)CCCN1Cc1coc(-c2ccc(C(F)(F)F)cc2)n1 | -8.069
77 | Cn1c(=O)[nH]c(=O)n2c(CC(=O)Nc3c(Cl)cccc3Cl)cnc12 | 100.8
78 | Cc1ccoc1C(=O)N1CC[C@H]2OCC[C@@]2(COCc2ccncc2)C1 | -2.681
79 | O=C(c1csnn1)N1CCCC(n2cncn2)C1 (stereo not given) | 98.21
80 | COCc1ncn2c1CN(S(=O)(=O)c1ccc(C)cc1)CC2 | -7.243
81 | Cc1ccc(C(=O)N2CCC3(CC2)c2ccccc2[C@@H](N)[C@@H]3O)cc1F | -5.913

Row | Compound | Percent Effect [%]
82 | Cc1noc(C)c1CN1CC2(CCCCN2c2cncnc2)CC1=O (stereo not given) | 1.289
83 | CCC(CC)N(Cc1cc(=O)n(C)c(=O)n1C)C1CC1 | -2.422
84 | Cn1c(=O)oc2ccc(NC(=O)N3CCOCC3)cc21 | 0.8661
85 | CC(C)n1nc2c(cc1=O)CN(CC(=O)N(C)c1nccs1)CC2 | -24.74
86 | COc1ccc2c(c1)CN(CC(=O)NC1CCCC1)CC2 | 115.8
87 | N#Cc1cccc(CN2CCC3(CC(C(=O)NCC4CC4)=NO3)C2)c1 (stereo not given) | -1.937
88 | Cc1ccsc1CN1CCc2c(nc(N3CCCCC3C)[nH]c2=O)C1 (stereo not given) | 117.5
89 | Cc1nc(C)n(C2CCCN(C(=O)c3ccc(NC4CC4)nc3)C2)n1 (stereo not given) | 0.453
90 | COC(=O)CN(C)C1CCc2ccccc21 (stereo not given) | -6.999
91 | Cc1ccsc1CN(C)Cc1ncccc1C(=O)O | 8.285
92 | CC(=O)N1CCN(C(C)C)CC(COc2ccccc2)C1 (stereo not given) | 109.4
93 | Cn1cc(N2CC3(CCN(CC4CC4)C3)CC2=O)cn1.O=C(O)C(F)(F)F (stereo not given) | 3.9
94 | O=C1NCCN(C(=O)CCN2CCCO2)C1c1cccc(F)c1 (stereo not given) | -39.77
95 | OCc1cc(C2CCCN2c2ncccn2)n[nH]1 (stereo not given) | 112
96 | CS(=O)(=O)N1CCN2C(=O)N(C3CCOCC3)C[C@H]2C1 | -10.83
97 | COc1ccc(CCNC(=O)C2CCCOC2)c(Cl)c1 (stereo not given) | 0.5663
98 | COc1cccc(CN2C[C@@H]3CC[C@@](O)(c4ccccn4)[C@@H]3C2)c1OC.O=C(O)CC(O)(CC(=O)O)C(=O)O | 115.9
99 | CNc1cc(C2CCCN2C(=O)CCc2ccccc2F)ccn1 (stereo not given) | 87.66
100 | CN(CC1(CO)CCCC1)C(=O)c1cc(COc2ccccc2F)[nH]n1 | 101.7
101 | CC(NC(=O)Nc1cccnc1N1CCOCC1)c1ccccc1 (stereo not given) | -4.6
102 | N#Cc1cc(NS(=O)(=O)c2ccc(C(=O)O)cc2F)ccc1F | -1.66
103 | Cc1noc(CN2CCN(c3cncc(Cl)n3)CC2)n1 | 120
104 | Cc1oc(C(=O)O)cc1S(=O)(=O)Nc1ccc(Cl)cc1F | 103.2
105 | CCc1cc(NCCNc2cccnc2)n2nccc2n1 | -9.581
